In the library only some 19% were active in any assay of this set; here they are far more common.
TDP1 block: TDP1 (human) enzyme inhibition; Q9NUW8; AID 485290; 350,000 compounds, 0.28% hits; Potency, µM (series often up to 130 µM), inactives show at the highest dose activity change, negative = inhibition, hits mostly inhibitors; recombinant TDP1, AlphaScreen DNA substrate cleavage; note: nearly all actives have a fitted effect of over 40% in size
Target sequence (Q9NUW8 whole entry, looked up): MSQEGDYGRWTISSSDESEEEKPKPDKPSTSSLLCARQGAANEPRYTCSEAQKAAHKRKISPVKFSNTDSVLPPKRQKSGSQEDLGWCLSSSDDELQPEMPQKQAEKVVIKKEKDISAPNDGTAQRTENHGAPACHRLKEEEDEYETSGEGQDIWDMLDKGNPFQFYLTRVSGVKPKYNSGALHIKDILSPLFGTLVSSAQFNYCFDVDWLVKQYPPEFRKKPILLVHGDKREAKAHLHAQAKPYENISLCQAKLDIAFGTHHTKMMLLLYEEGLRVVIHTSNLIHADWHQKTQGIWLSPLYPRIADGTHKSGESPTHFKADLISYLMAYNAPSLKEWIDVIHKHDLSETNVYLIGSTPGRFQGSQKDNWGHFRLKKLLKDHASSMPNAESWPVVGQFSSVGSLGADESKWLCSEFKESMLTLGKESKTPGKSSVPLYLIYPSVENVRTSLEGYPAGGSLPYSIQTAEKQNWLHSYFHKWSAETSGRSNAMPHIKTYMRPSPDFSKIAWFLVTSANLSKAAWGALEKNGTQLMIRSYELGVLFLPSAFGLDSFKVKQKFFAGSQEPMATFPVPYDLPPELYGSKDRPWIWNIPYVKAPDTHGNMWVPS
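Recombinant human Tdp1 (E. coli-expressed, 1 nM final) preincubated with compounds 15 min at room temperature, then 5'-biotin/3'-phosphotyrosine-FITC DNA substrate (15 nM final) added for 5 min. AlphaScreen beads (10 ug/ml final) added 10 min; cleavage lowers signal.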
RORg inh: blocks mouse ROR gamma transcriptional activity | Potency, µM (titrated, usually from 53.6 µM), for inactives: top-dose activity change, negative = inhibition, most hits filed as inhibitors | Drosophila S2 Gal4-RORgamma UAS-luciferase reporter, 20 h | P51450 | AID 2551 | 310,000 compounds, 5.4% hits; note: nearly all actives have a fitted effect of over 60% in size
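Drosophila Schneider cells stably carrying a metallothionein-driven Gal4 DBD–ROR gamma fusion and a UAS-Photinus luciferase reporter were exposed to compound for 1 hr, then induced with copper sulfate (700 uM final) for 20 hr at ambient temperature before luminescence reading.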
VP16 counter: inhibits Gal4-VP16 luciferase reporter, ROR gamma counter-screen; Drosophila S2 Gal4-VP16 UAS-luciferase, luminescence, 20 h; Potency, µM (doses to about 53.6 µM), inactives show top-dose activity, negative = inhibition, hits mostly inhibitors; 310,000 compounds, 3.5% hits;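 note: Gal4-VP16 expression switched on by copper sulfate through the metallothionein promoter; nearly all actives have a fitted effect of over 50% in size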
TDP1 cell noCPT: qHTS for Inhibitors of human tyrosyl-DNA phosphodiesterase 1 (TDP1): qHTS in cells in absence of CPT. DT40 Tdp1-/- hTDP1 cells, no CPT, ATP luminescence, 48 h. AID 686978, 2013. Potency, µM (series often up to 46.2 µM), inactives show at the top dose activity change, negative = growth inhibition, actives largely listed as inhibitors. 420,000 compounds, 15% hits; note: nearly all actives have a fitted effect of over 55% in size
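A cellular qHTS used chicken DT40 cells lacking endogenous Tdp1 but carrying stably transfected human TDP1. Compounds were applied without camptothecin, and cell growth kinetics were judged by ATP-dependent luminescence after ≥48 hr.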
TDP1 cell CPT: DT40-hTDP1 cell growth loss with CPT; 420,000 compounds, 12% hits; Potency, µM (doses to about 46.2 µM), for inactives: top-dose activity change, negative = growth inhibition, usual class: inhibitors; chicken DT40 Tdp1-/-;hTDP1 cells + 20 nM CPT, ATP luminescence, 48 h; AID 686979; note: nearly all actives have a fitted effect of over 55% in size
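Chicken DT40 Tdp1-/- cells stably complemented with human TDP1 were seeded at 400 cells/well in medium containing 20 nM camptothecin, exposed to pin-transferred compounds, and grown at 37 °C for at least 48 hr. Viability was read as ATP luminescence.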
The depositor's hits bear a star; ? = inconclusive; / = not tested or not shown; [ ] = remark or other dose. Calls come from the whole dose curve; as a rule, active = well fitted curve in the direction sought with a large enough effect; inconclusive = small, poorly fitted or top-dose-only effect, or another doubt; inactive = no such curve, though single readings can be large; an effect the other way counts as inactive or inconclusive. % is set by controls: 0 for no effect and ±100 for the full control effect; potency is the fitted concentration of half-maximal effect.

SMILES | TDP1 block | RORg inh | VP16 counter | TDP1 cell noCPT | TDP1 cell CPT
Cc1nn2c(=O)cc(COC(=O)c3ccc(NC(=O)c4ccc(C(C)(C)C)cc4)cc3)nc2s1 | -8.8% | / | / | 16.4µM* | ?
COc1cccc(C(CNC(=O)c2ccc(Cl)c(S(=O)(=O)N3CCCC3)c2)N(C)C)c1 (centres undefined) | 0.4% | / | / | 20.6µM* | ?
CCN(CC)CCCNc1oc(-c2cccc(Cl)c2)nc1C#N | 0.0% | -26.6% | -8.7% | 23.1µM* | ?
CCOc1ncnc2c1[nH]c1ccccc12 | -1.9% | ? | -7.1% | ? | ?
Fc1ccccc1N1CCN(C(c2ccnc3ccccc23)c2nnnn2-c2ccc3c(c2)OCCO3)CC1 (centres undefined) | / | / | / | 20.6µM* | ?
CCN(CC)CCCn1c(=S)[nH]c2cc(Cl)ccc2c1=O | 12.4% | 10µM* | -21.6% | -13.5% | -22.3%
COc1ccc(N2CCN(C(=O)CNC(=O)c3nn(-c4ccc(OC)cc4)c(=O)c4ccccc34)CC2)cc1 | 2.8% | 6.3% | -15.1% | 18.4µM* | ?
CN(Cc1nc2ccccc2c(=O)[nH]1)C(=O)c1ccc(NC(=O)CSc2nnnn2C)cc1 | -0.3% | / | / | 1.1% | -2.8%
Fc1ccc(-c2nc3c(Cl)cc(C(F)(F)F)cn3c2Cc2cccc(Cl)c2)cc1 | / | / | / | -14.7% | -18.8%
COc1ccc(NC(=O)C(=O)Nc2cccc3cccnc23)cc1OC | / | 1.78µM* | 2.82µM* | -10.3% | -17.2%
CCn1c(SCC(=O)N2CCOCC2)nc(O)cc1=O | -13.7% | -1.1% | 2.6% | 3.2% | -10.2%
CC(=O)OC1CC(O)C(C)(C)C2CC(OC(C)=O)[C@]3(C)C(CC[C@@]4(C)C(c5ccoc5)OC(=O)C5OC534)[C@]12C (some centres undefined) | 13.6%[56.1 µM] | 9.8% | 6.7% | 10.1% | 4.6%
C/C(=N\NC(N)=S)c1ccc(Cl)s1 | 5.3% | 1.41µM* | 5.01µM* | 4.61µM* | 5.17µM*
CCCCCCCCCCCCCCCC[n+]1ccc(C)c2ccccc21 | / | / | / | 0.794µM* | 0.708µM*
O=C(c1ccc(Cl)c(Cl)c1)N1CCC(=O)N([C@H](COCc2ccccc2)Cc2ccccc2)CC1 | / | / | / | 18.4µM* | 20.6µM*
CCOc1ccc(-c2csc(Cn3c(CN4CCN(C)CC4)nc4ccccc4c3=O)n2)cc1 | 5.5% | ? | -19.5% | 8.2µM* | 7.31µM*
Cc1cccc(N2CCN(C(=O)CCC(=O)N3CC(C)Oc4ccccc43)CC2)c1C (centres undefined) | / | ? | -0.5% | 13µM* | 16.4µM*
O=C(Cc1ccc(Br)cc1)OCC(=O)c1ccc2c(c1)OCCO2 | -7.0% | 29.6% | 2.2% | -18.4% | 0.1%
CCc1ccc(NC(=O)CS(=O)CC(=O)Nc2ccc(-n3cnnn3)c(C)c2)cc1 (centres undefined) | 56.2µM* | ? | 4.6% | -11.8% | -8.1%
CCc1nnc(N/N=C/c2cc(C)c(C)cc2C)n1N | / | 15.8µM* | ? | ? | -106.5%
COc1ccc(C(CNC(=O)CCNC(=O)c2ccccc2OC)N2CCCC2)cc1 (centres undefined) | / | / | / | -11.5% | -8.8%
CC(CNC(=O)c1sc2ncccc2c1-n1cccc1)c1ccccc1 (centres undefined) | 3.0% | / | / | 25.9µM* | ?
Cc1cc(N2CCCCC2)nc2ccc(NC(=O)c3cccc(F)c3)cc12 | 5.9% | / | / | 7.31µM* | 7.31µM*
O=C(c1ccc(S(=O)(=O)Nc2ccc(F)cc2)cc1)N1CCN(c2ccccn2)CC1 | 1.8% | -17.4% | ? | 18.4µM* | ?
CCN1C(C(=O)c2ccccc2)=C(Nc2ccccc2C)c2ccccc2S1(=O)=O | -2.7% | 1.7% | -16.6% | ? | -29.2%
SMILES | TDP1 block | RORg inh | VP16 counter | TDP1 cell noCPT | TDP1 cell CPT
Cc1cc2c(cc1C)-n1nnnc1C(N1CCCNCC1)C(=O)N2 (centres undefined) | / | / | / | -17.4% | ?
Cc1ccccc1NC(=O)CCC(=O)N1CC(C)Sc2ccccc21 (centres undefined) | 2.6% | / | / | ? | ?
CCCNC(=O)C1(C)CCCN(Cc2ccsc2)C1 (centres undefined) | / | / | / | 1.9% | -12.2%
CCNC(=S)Nc1ccc(NC(=O)c2ccccc2O)cc1 | -1.4% | -27.5% | 4.8% | ? | -9.6%
O=C(CSc1ccc2nnc(-c3cccc(F)c3)n2n1)N1CCCc2ccccc21 | 2.3% | 23.2% | -3.0% | 18.4µM* | ?
CCN(CC)S(=O)(=O)c1ccc(NC(=O)C2COc3ccccc3O2)cc1 (centres undefined) | 5.2% | -20.1% | -1.5% | ? | ?
C[C@]12CCC(O)CC1CCC1C2CC[C@]2(C)C(c3cc(C(F)(F)F)n[nH]3)CCC12 (some centres undefined) | / | 24.8% | 4.6% | 13µM* | ?
Cn1ncn2c(=O)c3c(nc12)-c1ccccc1CC31CCCC1 | -2.8% | 23.9% | -0.5% | ? | ?
Cc1cccc(C(=O)N2CCC(=O)N([C@H](COCc3ccccc3)Cc3ccccc3)CC2)c1 | 7.1% | 37.1% | -2.1% | ? | ?
CC(C)(C)c1nc(SCC(=O)N2CCCC2)c2ccccc2n1 | 2.8% | -17.6% | -6.8% | 16.4µM* | 20.6µM*
S=c1[nH]nc(CCc2ccc(Cl)cc2)o1 | 5.3% | 7.94µM* | ? | -22.1% | -23.6%
Cc1cc(C)cc(NC(=O)CCc2nnc3n(C)c(=O)c4sccc4n23)c1 | -8.8% | / | / | -14.7% | -15.0%
CNc1c(NS(=O)(=O)c2ccc(CC(C)C)cc2)c(=O)oc2ccccc12 | -6.1% | -4.3% | 0.1% | -10.4% | -9.8%
O=S(=O)(c1cccc(S(=O)(=O)N2CCCC2)c1)N1CCCCC1 | / | 8.2% | -12.5% | 6.0% | -0.1%
Cc1cccc(NC(=O)c2cc(C)nc3ccccc23)c1 | / | 3.6% | 4.3% | 15.1% | -5.4%
O=c1c(C=NCCN2CCNCC2)c(-c2ccccc2)[nH]n1-c1ccc([N+](=O)[O-])cc1 | 3.0% | -15.1% | 25.0% | / | /
Cc1cc(C(=O)N/N=C/c2cccnc2)c(C)o1 | 7.4% | -8.2% | 4.2% | -15.8% | -6.6%
CC(=O)N1c2ccc(S(=O)(=O)NCCC(=O)NCCc3ccc(Cl)cc3)cc2CC1C (centres undefined) | 2.2% | ? | -8.0% | ? | 16.4µM*

Screening data deposited in PubChem BioAssay by National Center for Advancing Translational Sciences (NCATS).
